# Measured values taken from PubChem BioAssay AID1851 (National Center for Advancing Translational Sciences (NCATS), 2009).
# Several values for one entry are separate records, joined by “and”; a condition that tells them apart may be missing. Identical values can stand only once. The whole screen tested about 16,000 compounds, of which about 5,100 (32%) were called active. Roughly 25% stayed inconclusive and do not appear here. Calls come from the whole dose curve; as a rule, active = well fitted curve in the direction sought with a large enough effect; inconclusive = small, poorly fitted or top-dose-only effect, or effect the other way; inactive = no such curve, though single readings can be large or run the other way. The list shows a part of the results. The source holds several records for some structures; these can differ, active in one and inactive in another.
# Target: Cytochrome P450 3A4 (Homo sapiens) (UniProt P08684)
# Sequence (P08684 whole entry, looked up): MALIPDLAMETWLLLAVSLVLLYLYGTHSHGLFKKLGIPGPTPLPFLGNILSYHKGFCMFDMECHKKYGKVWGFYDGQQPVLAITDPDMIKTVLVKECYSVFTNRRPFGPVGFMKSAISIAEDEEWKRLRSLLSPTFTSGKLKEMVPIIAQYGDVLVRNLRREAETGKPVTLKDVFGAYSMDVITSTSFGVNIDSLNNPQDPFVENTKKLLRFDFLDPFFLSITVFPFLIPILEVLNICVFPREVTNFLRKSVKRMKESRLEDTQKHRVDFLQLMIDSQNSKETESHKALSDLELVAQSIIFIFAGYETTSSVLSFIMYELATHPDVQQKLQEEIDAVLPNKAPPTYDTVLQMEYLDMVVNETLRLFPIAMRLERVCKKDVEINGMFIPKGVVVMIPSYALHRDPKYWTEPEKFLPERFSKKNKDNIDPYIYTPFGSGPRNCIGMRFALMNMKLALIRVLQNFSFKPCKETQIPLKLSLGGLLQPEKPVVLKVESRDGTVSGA
# Experiment: Cytochrome panel assay with activity outcomes
# Settings: recombinant CYP, pro-luciferin dealkylation, luminescence, p450-cyp3a4; series mostly up to 57.1 µM
# % is set by controls: 0 for no effect and ±100 for the full control effect.
Compound,"activity, negative = inhibition",AC50
Cn1c(O)c(C(c2ccccn2)c2c(O)n(C)c(=S)[nH]c2=O)c(=O)[nH]c1=S,inactive,
O=C(O)CCCc1ccc(N(CCCl)CCCl)cc1,inactive,
CCOC(=O)c1ncn2c1[C@H]1CCCN1C(=O)c1cc(OC)ccc1-2,inactive,
CC(C)C[C@H]1C(=O)N2CCC[C@@H]2[C@@]2(O)O[C@](NC(=O)[C@@H]3C=C4c5cccc6[nH]cc(c56)C[C@@H]4N(C)C3)(C(C)C)C(=O)N12,,2 µM (active)
COC(=O)C1(C)C=C2C(=C(C)C(=O)C2C)CN1 (stereo not given),inactive,
CN(C)c1ccc(NC(=O)CN2C(=O)CN=C(c3ccccc3)c3ccccc32)cc1,,4.47 µM (active)
CC(C)CCC[C@@H](C)[C@@H]1CC[C@@H]2[C@H]3CC[C@H]4C[C@@H](N)CC[C@@]4(C)[C@@H]3CC[C@]21C,0.227% [at 11.4 µM] (inactive),
N[C@@H](Cc1cc(Br)c(O)c(Br)c1)C(=O)O,-16.7% [at 11.4 µM] (inactive),
CCCCN1C(=O)C(C2c3ccccc3C(=O)N2Cc2ccccc2)C(=O)NC1=S (stereo not given),,2.51 µM (active)
O=C(Oc1ccccc1)N1CCC2(CCCN(Cc3nccs3)C2)CC1,,12.6 µM (active)
CNCC/C=C\c1cccnc1,inactive,
NCCc1c[nH]c2ccc(C(N)=O)cc12,inactive,
Nc1ccc(S(=O)(=O)c2ccc(NCN3C(=O)NC(=O)C(=O)C3=O)cc2)cc1,,2 µM (active)
NC(=O)c1ccc(C(=O)Nc2ccc([As](=O)(O)O)cc2)cc1,8.53% [at 11.4 µM] (inactive),
O=[N+]([O-])c1cc([As](=O)(O)O)ccc1O,inactive,
COc1ccc(Cn2c(N)c(C(=O)NCc3ccco3)c3nc4ccccc4nc32)cc1,,11.2 µM (active)
COc1cc2cc(c1Cl)N(C)C(=O)C[C@H](OC(=O)C(C)C)[C@]1(C)O[C@@H]1[C@@H](C)[C@H]1C[C@](O)(NC(=O)O1)[C@@H](OC)/C=C\C=C(\C)C2,-29.4% [at 11.4 µM] (inactive),
CN1CCc2nc3ccc(F)cc3c(C(N)=O)c2C1,inactive,
NC(=O)CN1CCCC1=O,inactive,
O=C(O)CCCC[C@H]1SC[C@H]2NC(=O)N[C@@H]21,inactive,
CCCCn1c(O)c(C(CC)=Nc2ccc(OC)cc2OC)c(=O)[nH]c1=O,,7.94 µM (active)
N[C@@H](CCCCP(=O)(O)O)C(=O)O,inactive,

Compound,"activity, negative = inhibition",AC50
Cc1cc[c]([Sb]2[O][C@H]([C@H](O)[C@H](O)C(=O)O)[C@@H](CO)[O]2)cc1,0.934% [at 11.4 µM] (inactive),
CN1C(=O)C(=Cc2ccc(N3CCCCC3)o2)C(=O)N(C)C1=S,inactive,
NS(=O)(=O)c1cc([C@@]2(O)NC(=O)c3ccccc32)ccc1Cl,inactive,
N#CCCCC[N+]12CN3CN(CN(C3)C1)C2,-1.78% [at 11.4 µM] (inactive),
CCN(CC)c1ccc(/C=C2/C(=O)NC(=O)N(CC3CCCO3)C2=O)cc1 (stereo not given),inactive,
CC[C@@H]1[C@@H]2C[C@H]3[C@H]4N(C)c5ccccc5[C@@]45C[C@@H]([C@@H]2[C@@H]5O)N3[C@H]1O,1.61% [at 25.6 µM] (inactive),
CCCN1CCC[C@H](c2cccc(C#N)c2)C1,inactive,
CC[N+](C)(C)c1cccc(O)c1,1.24% [at 25.6 µM] (inactive),
NCCCNCCSP(=O)(O)O,inactive,
C[N+](C)(C)CC#CCN1CCCC1=O,inactive,
C[C@@]12CC[C@H](O)C[C@@H]1CC[C@@H]1[C@@H]2CC[C@@]2(C)[C@@H](C3=CC(=O)OC3)[C@H](O)C[C@]12O,-21.4% [at 11.4 µM] (inactive),
N=C(N)n1cc(/C=N\N=C(N)N)cn1,-16.6% [at 11.4 µM] (inactive),
CCN1C[C@@]2(COC)CC[C@H](O)[C@@]34[C@@H]2C[C@@H]([C@@H]13)[C@]1(O)C[C@@H](OC)C2C[C@H]4[C@H]1[C@H]2OC(C)=O,inactive,
CC[C@H]1CN2CCc3cc(OC)c(OC)cc3[C@H]2C[C@@H]1C[C@H]1NCCc2c1[nH]c1ccc(O)cc21,-8.94% [at 11.4 µM] (inactive),
CSCC[C@@H](N)P(C)(=O)O,-8.04% [at 11.4 µM] (inactive),
CNC(=O)Oc1ccc2c(c1)[C@@]1(C)CCN(C)[C@@H]1N2C,inactive,
O=[N+]([O-])c1ccc(N2CCNCC2)cc1NCC1CCCO1 (stereo not given),inactive,
CN1CC[C@]2(C)c3cc(O)ccc3N(C)[C@@H]12,inactive,
CCn1cnc2c(Nc3cccc(Cl)c3)nc(N[C@@H]3CCCC[C@H]3N)nc21,,12.6 µM (active)
C[C@@]12CCC(=O)C=C1C=C[C@H]1[C@H]3CC[C@](O)(CCC(=O)O)[C@]3(C)CC[C@@H]12,inactive,
C(=NC12CN3CN(CN(C3)C1)C2)c1cccs1,inactive,
CC(O)(CS(=O)(=O)c1cccc(C(F)(F)F)c1)C(=O)Nc1ccc(C(F)(F)F)cc1 (stereo not given),,1.41 µM (active)

Compound,"activity, negative = inhibition",AC50
C[C@H]1CC[C@@]2(NC1)O[C@@H]1C[C@H]3[C@@H]4CC=C5C[C@@H](O)CC[C@]5(C)[C@@H]4CC[C@]3(C)[C@@H]1[C@@H]2C,5.49% [at 25.6 µM] (inactive),
c1ccc(C2CC2)c(OCC2=NCCN2)c1,inactive,
C=CCN1C(=O)c2ccccc2Sc2ccc(C(=O)N3CCC4(CC3)OCCO4)cc21,,3.98 µM (active)
CC(=O)OCC1=C(C(=O)O)N2C(=O)[C@@H](N)[C@@H]2SC1,inactive,
O=C1CCCN1CC#CCN1CCCC1,inactive,
CCN(CC)C1=NC(=[N+](CC)CC)c2ccccc21,inactive,
CCCN(C/C=C\I)[C@@H]1CCc2ccc(O)cc2C1,inactive,
CN1CCc2cc(O)cc3c2[C@H]1Cc1ccc(O)c(O)c1-3,inactive,
Cc1nccc2c1[nH]c1ccccc12,,inactive and 3.98 µM (active)
OC(c1ccccc1)(c1ccccc1)C1CCNCC1,-16.4% [at 25.6 µM] (inactive),
Clc1cc(I)cc(Cl)c1NC1=NCCN1,inactive,
CCCN(CCC)CCc1c[nH]c2ccc(C(N)=O)cc12,inactive,
N[C@H](CCCCCP(=O)(O)O)C(=O)O,inactive,
COCCCn1c(N)c(C(=O)Nc2sc3c(c2C(=O)OC)CCCC3)c2nc3ccccc3nc21,,15.8 µM (active)
CC(C(=O)c1c[nH]c2ccccc12)N1CCSCC1 (stereo not given),-1.61% [at 2.29 µM] (inactive),
C=Cn1ccnc1P(=S)(c1nccn1C=C)C1CCCCC1,,1.26 µM (active)
CN1[C@@H](CC(=O)c2ccccc2)CCC[C@@H]1C[C@@H](O)c1ccccc1,-5.81% [at 25.6 µM] (inactive),
O=C(O)c1ccccc1-c1c2cc(Br)c(=O)cc-2oc2[c]([Hg])c(O)c(Br)cc12,inactive,
CCCc1cc2c(n1Cc1ccc(C)cc1)C(C)C1CN(C(=O)c3ccccc3)C(C)(C(=O)OC)C21 (stereo not given),,3.16 µM (active)
O=C(O)CC[N+](=O)[O-],inactive,
NS(=O)(=O)C[C-]1C=C[CH]([Sb-]([Cl])([Cl])([Cl])([Cl])[Cl])C=C1.c1ccncc1 (stereo not given),7.76% [at 11.4 µM] (inactive),
CCCN(CCC)[C@@H]1CCc2ccc(O)cc2C1,inactive,

Compound,"activity, negative = inhibition",AC50
COc1ccccc1CC1C(=O)C2CCN1CC2 (stereo not given),inactive,
O[C@@H]1[C@H](O)[C@H]2[C@@H](O)CCN2C[C@@H]1O,inactive,
CCCN(CCC)[C@@H]1CCc2cccc(O)c2C1,inactive,
COc1ccc2[nH]c(C(=O)c3ccccc3)cc2c1,,7.94 µM (active)
C[C@H](N)Cc1c[nH]c2ccc(O)cc12,inactive,
CCN1CCC2(CC1)NC(CO)(CO)CO2,inactive,
CC[N+](CC)(CCCNC1=CC(=O)C(NCCC[N+](CC)(CC)Cc2ccccc2)=CC1=O)Cc1ccccc1,inactive,
CCOP(=O)(CN(CC)CCNP(=O)(OCC)OCC)OCC,10.5% [at 2.29 µM] (inactive),
CN[C@H](Cc1ccccc1)c1cccc(OC)c1O,-2.26% [at 11.4 µM] (inactive),
O=C(Nc1ccc(Cl)cc1)Nc1nccs1,-2.97% [at 2.29 µM] (inactive),
CC(=O)c1c(O)c(C)c(O)c(Cc2c(O)c3c(c(C(=O)/C=C\c4ccccc4)c2O)OC(C)(C)C=C3)c1O,,12.6 µM (active)
C=C(C)[C@H]1CC[C@]2(CO)CC[C@]3(C)[C@@H](CC[C@H]4[C@@]5(C)CC[C@@H](O)C(C)(C)[C@@H]5CC[C@@]43C)[C@H]12,-23.2% [at 25.6 µM] (inactive),
CC1=NCCc2c1[nH]c1cc(O)ccc21,-15.3% [at 25.6 µM] (inactive),
Cc1ccc2c(c1)C1CN(C)CCC1N2C(=O)Nc1cccc(Cl)c1 (stereo not given),inactive,
C[N+]1(C)[C@@H]2CC[C@H]1CC(OC(=O)[C@@H](CO)c1ccccc1)C2 (stereo not given in full),inactive,
CC[C@@H]1CN2CCc3cc(OC)c(OC)cc3[C@H]2C[C@@H]1C[C@@H]1NCCc2cc(O)c(OC)cc21,inactive,
c1ccc(CN2CCN(Cc3ccc4c(c3)OCCO4)CC2)cc1,-16.2% [at 11.4 µM] (inactive),
CP(=O)(O)CCCN,inactive,
CC(C)(O)/C=C\C(=O)[C@](C)(O)[C@H]1[C@H](O)C[C@]2(C)[C@@H]3CC=C4[C@@H](C=C(O)C(=O)C4(C)C)[C@]3(C)C(=O)C[C@@]12C,,0.398 µM (active)
